For 39 compounds, growth results are on record in PubChem BioAssay (NCI).

This is part of a sample that, as a whole, favours compounds with a hit. Of some 83,000 tested, about 20% had one in any assay.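 A percent growth of 40 corresponds to 60% growth inhibition; 0 means no net growth; -100 means all cells died. Active threshold: below 10.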 Calls of active or inactive are those of the source.

One test relates to SNB-19 CNS. Kind of test: NCI-60 one-dose screen, 48 h (100 = growth as untreated, 0 = no growth, -100 = all killed). The following applies: 10 µM.
For the compound `CCCCCCCCCCCCCCCCC1CC(=O)OC1=O` (centres undefined), the growth is 105% (inactive).

With `COc1cc2c(cc1OC)[C@H](C(=O)O)[C@@H](c1ccc(OC(C)C)c(OC)c1)N(C)C2=O`, the growth was 94.8% (inactive).

Regarding `CC1CC(O)CC(C)(C)C1` (centres undefined), the growth was 104% (inactive).

As to `Nc1ccc(C(=O)c2ccc(N)c(Br)c2)cc1Br`, the growth was 33.4% (inactive).

Turning to `NC(N)=Nc1cc2ccccc2c2ccccc12`, the growth is 82.2% (inactive).

Consider `C[C@]12CC[C@@H]3c4ccc(OCC(=O)O)cc4CC[C@H]3[C@@H]1CCC2=O`, for which the growth is 103% (inactive).

As to `CNS(=O)(=O)c1ccc(Cl)c(Cl)c1`, the growth was 106% (inactive).

As for `C=CC(O)CCC` (centres undefined), the growth was 100% (inactive).

For the compound `O=P(O)(O)OCC(O)CO` (centres undefined), the growth is 104% (inactive).

In the case of `O=C(O)CSCSCC(=O)O`, the growth is 96.6% (inactive).

`CCOC(=O)CCCS(C)(=O)=O`: the growth was 100% (inactive).

On to `Cc1cc(Cc2cc(C)c(N)cc2N)c(N)cc1N`, for which the growth is 96.3% (inactive).

For `COCCOCCCl`, the growth is 103% (inactive).

As to `COc1cc2nn(-c3ccccc3N)nc2cc1OC`, the growth was 99.9% (inactive).

Regarding `CC1(O)CCCCC1O` (centres undefined), the growth is 97.3% (inactive).

Turning to `O=C(CCl)Nc1ccc2c(c1)C(=O)c1ccc(NC(=O)CCl)cc1C2=O`, the growth is -45.3% (active).

As to `C=CCNc1nnc(C)s1`, the growth is 109% (inactive).

`COc1cc(/C=N\Nc2ccccc2)ccc1OC(=O)c1ccccc1`: the growth was 108% (inactive).

Regarding `CCC(C#N)(CC)c1ccccc1`, the growth is 99.5% (inactive).

`O=C1C[C@H](c2ccccc2)[C@H](c2ccccc2)C1`: the growth is 96.1% (inactive).

Regarding `Cn1cnc2nc(Cl)nc(Cl)c21`, the growth is 61.4% (inactive).

The next test has as its system U251 CNS. Described as above. The following applies: 10 µM.
Consider `Cc1cc(C)c(N)c(S(=O)(=O)O)c1`, for which the growth is 98.2% (inactive).

On to `CC1CCC(C(=O)O)N1` (centres undefined), for which the growth was 96% (inactive).

Consider `S=c1sc2ccccc2n1CN1CCCCC1`, for which the growth is 104% (inactive).

For `CCCCC/C=N/Nc1nc(C)cc(=O)[nH]1`, the growth is 96.6% (inactive).

On to `CCOC(=O)C(O)C(O)C(=O)OCC` (centres undefined), for which the growth was 102% (inactive).

For `CC(=O)NCc1cc(C)c(C)cc1C`, the growth is 97.9% (inactive).

As to `CCN=c1cc2sc3cc(NCC)c(C)cc3nc-2cc1C`, the growth was 10.7% (inactive).

As for `COc1cc(-c2ccc(NC(=O)NC3CC3)c(OC)c2)ccc1NC(=O)NC1CC1`, the growth was 37.4% (inactive).

As for `O=C(NC1CCCCC1)OCc1c(COC(=O)NC2CCCCC2)c(-c2ccc(Cl)c(Cl)c2)n2c1CCC2`, the growth is 29.4% (inactive).

As to `COC(=O)c1ccccc1Br`, the growth was 106% (inactive).

For `COS(=O)(=O)c1ccc(Br)cc1`, the growth was 89% (inactive).

`COc1cc(C(=O)NC(=S)Nc2ccc3ccccc3c2)cc(OC)c1OC`: the growth is 102% (inactive).

With `CC(=O)OCC(=O)[C@@]1(O)CC[C@H]2[C@@H]3CC[C@@H]4C[C@H](O)CC[C@]4(C)[C@H]3C(=O)C[C@@]21C`, the growth is 102% (inactive).

In the case of `O=C1C=C(Nc2ccc([N+](=O)[O-])cc2)c2ccccc2C1=O`, the growth is 28.5% (inactive).

For `CNC(=O)c1ccccc1CC1(O)c2ccccc2Oc2ccccc21`, the growth was 47.8% (inactive).

Turning to `O=C(O)C(O)c1ccccc1` (centres undefined), the growth was 103% (inactive).

Consider `CCCCC1(CC)COC(CCC)OC1` (centres undefined), for which the growth was 94.7% (inactive).

For the compound `CCOC(=O)c1ccc(NC(=S)P(=O)(c2ccccc2)c2ccccc2)cc1`, the growth was 99.2% (inactive).

Take `CCCCCCCCCCCCCCCCC1CC(=O)OC1=O` (centres undefined): the growth was 96.4% (inactive).

For `COc1cc2c(cc1OC)[C@H](C(=O)O)[C@@H](c1ccc(OC(C)C)c(OC)c1)N(C)C2=O`, the growth was 97.3% (inactive).

For the compound `CC1CC(O)CC(C)(C)C1` (centres undefined), the growth is 101% (inactive).

For the compound `Nc1ccc(C(=O)c2ccc(N)c(Br)c2)cc1Br`, the growth is 18.2% (inactive).

Turning to `NC(N)=Nc1cc2ccccc2c2ccccc12`, the growth was 79.4% (inactive).

For `C[C@]12CC[C@@H]3c4ccc(OCC(=O)O)cc4CC[C@H]3[C@@H]1CCC2=O`, the growth was 104% (inactive).

As for `CNS(=O)(=O)c1ccc(Cl)c(Cl)c1`, the growth was 99.3% (inactive).

As to `C=CC(O)CCC` (centres undefined), the growth was 92.8% (inactive).

For the compound `O=P(O)(O)OCC(O)CO` (centres undefined), the growth is 94% (inactive).

As to `O=C(O)CSCSCC(=O)O`, the growth was 94.3% (inactive).

As to `CCOC(=O)CCCS(C)(=O)=O`, the growth is 105% (inactive).

For `Cc1cc(Cc2cc(C)c(N)cc2N)c(N)cc1N`, the growth was 88.9% (inactive).

Take `COCCOCCCl`: the growth was 105% (inactive).

Take `COc1cc2nn(-c3ccccc3N)nc2cc1OC`: the growth is 91.7% (inactive).

For `CC1(O)CCCCC1O` (centres undefined), the growth was 104% (inactive).

Turning to `O=C(CCl)Nc1ccc2c(c1)C(=O)c1ccc(NC(=O)CCl)cc1C2=O`, the growth is -89.3% (active).

As for `C=CCNc1nnc(C)s1`, the growth is 107% (inactive).

As to `COc1cc(/C=N\Nc2ccccc2)ccc1OC(=O)c1ccccc1`, the growth was 81.5% (inactive).

`CCC(C#N)(CC)c1ccccc1`: the growth is 109% (inactive).

As to `O=C1C[C@H](c2ccccc2)[C@H](c2ccccc2)C1`, the growth was 103% (inactive).

For the compound `Cn1cnc2nc(Cl)nc(Cl)c21`, the growth was 14.2% (inactive).

The test system of another test is PC-3 prostate. The test is described as above. The conditions noted are these: 10 µM.
Turning to `Cc1cc(C)c(N)c(S(=O)(=O)O)c1`, the growth is 96.6% (inactive).

With `CC1CCC(C(=O)O)N1` (centres undefined), the growth was 99.2% (inactive).

Take `S=c1sc2ccccc2n1CN1CCCCC1`: the growth is 77.2% (inactive).

Take `CCCCC/C=N/Nc1nc(C)cc(=O)[nH]1`: the growth was 88.7% (inactive).

In the case of `CCOC(=O)C(O)C(O)C(=O)OCC` (centres undefined), the growth was 98% (inactive).

Take `CC(=O)NCc1cc(C)c(C)cc1C`: the growth is 93.5% (inactive).

Consider `CCN=c1cc2sc3cc(NCC)c(C)cc3nc-2cc1C`, for which the growth is 3.93% (active).

In the case of `COc1cc(-c2ccc(NC(=O)NC3CC3)c(OC)c2)ccc1NC(=O)NC1CC1`, the growth was 41.6% (inactive).

On to `O=C(NC1CCCCC1)OCc1c(COC(=O)NC2CCCCC2)c(-c2ccc(Cl)c(Cl)c2)n2c1CCC2`, for which the growth was 55.1% (inactive).

Consider `COC(=O)c1ccccc1Br`, for which the growth was 80% (inactive).

With `COS(=O)(=O)c1ccc(Br)cc1`, the growth is 93.2% (inactive).

For the compound `COc1cc(C(=O)NC(=S)Nc2ccc3ccccc3c2)cc(OC)c1OC`, the growth is 82.4% (inactive).

Consider `CC(=O)OCC(=O)[C@@]1(O)CC[C@H]2[C@@H]3CC[C@@H]4C[C@H](O)CC[C@]4(C)[C@H]3C(=O)C[C@@]21C`, for which the growth was 95.5% (inactive).

For `O=C1C=C(Nc2ccc([N+](=O)[O-])cc2)c2ccccc2C1=O`, the growth is 23.9% (inactive).

On to `CNC(=O)c1ccccc1CC1(O)c2ccccc2Oc2ccccc21`, for which the growth was 35.3% (inactive).

Regarding `O=C(O)C(O)c1ccccc1` (centres undefined), the growth was 97.3% (inactive).

Consider `CCCCC1(CC)COC(CCC)OC1` (centres undefined), for which the growth is 82% (inactive).

With `CCOC(=O)c1ccc(NC(=S)P(=O)(c2ccccc2)c2ccccc2)cc1`, the growth is 80.1% (inactive).

Take `CCCCCCCCCCCCCCCCC1CC(=O)OC1=O` (centres undefined): the growth was 98.9% (inactive).

For `COc1cc2c(cc1OC)[C@H](C(=O)O)[C@@H](c1ccc(OC(C)C)c(OC)c1)N(C)C2=O`, the growth is 90% (inactive).

As to `CC1CC(O)CC(C)(C)C1` (centres undefined), the growth was 94.8% (inactive).

Take `Nc1ccc(C(=O)c2ccc(N)c(Br)c2)cc1Br`: the growth was 22.4% (inactive).

`NC(N)=Nc1cc2ccccc2c2ccccc12`: the growth was 61.5% (inactive).

Consider `C[C@]12CC[C@@H]3c4ccc(OCC(=O)O)cc4CC[C@H]3[C@@H]1CCC2=O`, for which the growth was 95.7% (inactive).

For the compound `CNS(=O)(=O)c1ccc(Cl)c(Cl)c1`, the growth was 113% (inactive).

Turning to `C=CC(O)CCC` (centres undefined), the growth is 90% (inactive).

`O=P(O)(O)OCC(O)CO` (centres undefined): the growth was 96.7% (inactive).

As for `O=C(O)CSCSCC(=O)O`, the growth was 103% (inactive).

As to `CCOC(=O)CCCS(C)(=O)=O`, the growth is 87.9% (inactive).

Regarding `Cc1cc(Cc2cc(C)c(N)cc2N)c(N)cc1N`, the growth was 85.4% (inactive).

With `COCCOCCCl`, the growth was 84.5% (inactive).

As to `COc1cc2nn(-c3ccccc3N)nc2cc1OC`, the growth is 97.8% (inactive).

Take `CC1(O)CCCCC1O` (centres undefined): the growth is 98.4% (inactive).

For the compound `O=C(CCl)Nc1ccc2c(c1)C(=O)c1ccc(NC(=O)CCl)cc1C2=O`, the growth is -22.1% (active).

Consider `C=CCNc1nnc(C)s1`, for which the growth is 89.6% (inactive).

Take `COc1cc(/C=N\Nc2ccccc2)ccc1OC(=O)c1ccccc1`: the growth is 49.8% (inactive).

For the compound `CCC(C#N)(CC)c1ccccc1`, the growth was 102% (inactive).

With `O=C1C[C@H](c2ccccc2)[C@H](c2ccccc2)C1`, the growth is 79.4% (inactive).

Turning to `Cn1cnc2nc(Cl)nc(Cl)c21`, the growth is 25.1% (inactive).
